According to ChEMBL document CHEMBL4513216, “Probing the Open Global Health Chemical Diversity Library for Multistage-Active Starting Points for Next-Generation Antimalarials” (ACS Infect Dis, 2020):
Out of some 68,000 compounds screened, about 2,700 (4%) showed an effect of 50% or more. What follows is part of a selection rich in strong results, with near analogues and random picks from the rest.

The compounds below were run on Plasmodium berghei (assay: Screen against P. berghei liver stage (PbLuc), transformed with Luciferase, at 2uM). Conditions: tested at 2 uM.
Format: functional, HepG2

SMILES | INHIBITION [%]
Cc1cc(C)n2ncc(CN3CCC(Cn4cc(CO)nn4)CC3)c2n1 | 64.9
COc1ccc(C[C@H]2CN(C(=O)c3cc(C)no3)CC[C@H]2OC)cc1 | 51.26
O=C(NCC1CC1)[C@H]1C[C@@H]2CCN(CCc3ccccc3)C[C@H]2O1 | 25.4
c1cnc(N2CCC(c3csc(Nc4cnccn4)n3)CC2)nc1 | -41.06
CCNC(=O)CN1CCc2c(Br)ccc(F)c2C1 | -25.78
O=C(Nc1cc(F)ccc1OCC1CCCO1)N1CCCC1 (stereo not drawn) | -5.1
COC(=O)[C@H](CCSC)NC(=O)Cc1c(C)nn(-c2ccccc2)c1C | 4.89
Cc1nc(NC(=O)c2c3c(nn2C2CCS(=O)(=O)C2)CCC3)sc1C (stereo not drawn) | 20.76
CCCc1nccn1-c1ccc(C(O)CN2CCOCC2)cc1 (stereo not drawn) | 62
CNc1nnc(CCn2nc(C)c(Br)c2C)s1 | 6.05
CCC[C@@H](NC(N)=O)C(=O)N1Cc2ccccc2-c2ccccc2C1 | -9.87
O=c1oc(-c2cccs2)nn1CC(O)c1ccccc1 (stereo not drawn) | 60.95
O=C(CCc1ccco1)NS(=O)(=O)Cc1ccon1 | 50.59
Cc1nn(C)cc1Cn1c(=O)cnc2ccccc21 | 2.82
CC1CN(C)c2ccccc2CN1C(=O)NCc1ccon1 (stereo not drawn) | 16.79
Cc1ccc(CN(C(=O)NCC2CCCO2)C2CC2)o1 (stereo not drawn) | 57.85
O=C(O)CC(NC(=O)CCCc1cccs1)c1ccc(F)cc1 (stereo not drawn) | 57.2
CNc1ncc(C(=O)N2CCOC(C(=O)NC3CCCC3)C2)cn1 (stereo not drawn) | 8.75
O=C1N(c2ccsc2)CCC12CCCN(CC1CC1)C2 (stereo not drawn) | 7.77
CC(C)NC(=O)N1CCCCCC1C1CCN(c2ncccn2)CC1 (stereo not drawn) | 36.28
CN(C)C(CNC(=O)NCc1cc[nH]n1)c1ccco1 (stereo not drawn) | 53.61
CCN1CC(C(=O)NC(C)(C)C(=O)OC)CC1=O (stereo not drawn) | -59.42
COc1ccc(-c2cnc(CN3CCn4c(C)nnc4C3)o2)cc1 | -19.76
O=C(O)c1cc(NS(=O)(=O)c2ccccc2F)ccc1N1CCSCC1 | -21.39
COc1ccc(CCN(C)C(=O)CN2C(=O)OC[C@@H]2C(C)C)cc1OC | -4.77
O=C(NCCc1ccccc1)c1cn(CCNCc2cccnc2)nn1 | 53.12
COc1ccccc1CC1CCCN(C(=O)c2cn[nH]c2C)C1 (stereo not drawn) | -62.85

SMILES | INHIBITION [%]
c1ccc(-c2ccc(C3CNCCO3)nc2)cc1 (stereo not drawn) | 36.92
COc1cc(CN2CCCC2)ccc1Oc1ncccc1C(F)(F)F | 43.1
CC1(C)[C@@H]2CC=C(CN3CCCn4nc(CCC(=O)O)cc4C3)[C@H]1C2 | 6.88
CC(=O)N1CCC(c2nccnc2-c2ccc(F)cc2)CC1 | 33.77
O=C(C1CCOC1)N1CCN(Cc2ccncc2)c2ncccc2C1 (stereo not drawn) | 31.08
Cc1occc1C(=O)N1CCC2(CCN(Cc3nccs3)CC2)C1 | -114.33
CCc1ccc(S(=O)(=O)N2CCCC3(CCCN3S(C)(=O)=O)C2)cc1 (stereo not drawn) | 28.41
Cc1cc(C)n(CC2(CNC(=O)C(c3ccc(F)cc3)N(C)C)CC2)n1 (stereo not drawn) | -4.04
COc1ncccc1CNC(=O)c1csc(Br)c1 | -12.08
Cc1nc(CNC(=O)NCCC2=CCCC2)oc1C | 67.51
CCc1cc(NCCCC2CCOC2)n2nccc2n1 (stereo not drawn) | -3.6
CCCc1nc(C)cc(N2CCNC(C(=O)NCc3cccnc3)C2)n1 (stereo not drawn) | 19.81
CN(Cc1ncnn1C)c1ccnc(Cc2ccccc2)n1 | 26.49
COCc1ncc(-c2nccn2CCn2cnnc2)cn1 | -0.15
CCN(CC)C1CCN(C(=O)c2cc(-n3cccn3)ccc2Cl)CC1 | -16.01
CC(=O)N1CCN(c2cc(CCNC(=O)C(C)C)nc(C3CC3)n2)CC1 | 27.39
CC(=O)N1CCC2(CC1)CN(C(=O)c1cccc3[nH]ccc13)C2 | 57.92
CCn1cc(C(=O)NCC(OC)c2cccc(Cl)c2)cn1 (stereo not drawn) | 55.73
CC(C)(CO)CCCNC(=O)NC1(c2ccccc2F)CC1 | -3.66
Cc1cc(NCc2cc3n(n2)CCCN(C(=O)C2CCC2)C3)ncn1 | 19.13
Cc1nc(CN(C)C2CCN(CCn3cc(C#N)cn3)C2)no1 (stereo not drawn) | -27.5
CC(C)c1nc(CN(C)C2CCCN(c3cccnn3)C2)no1 (stereo not drawn) | -68.26
COCCNC(=O)CCNc1cc(C)nc(-c2ccncc2)n1 | 69.06
COc1ccnc(N2CCN(C(=O)COCC(F)(F)F)CC2)n1 | 4.19
CCN1CCNC(=O)C12CCN(C(=O)Cc1ccccn1)CC2 | 31.84
O=C(CC1CC1)N[C@@H]1CN(Cc2ccoc2)C[C@@H]2CCCO[C@@H]21 | 35.89
